By AC50 is commonly meant the concentration giving half of the maximal activity seen.

Results filed as inconclusive are left out. The source made the active and inactive calls. Unless noted, no cut-off is given here; in the data, nearly all actives have AC50 up to about 30 µM.

A short description of the first assay: growth inhibition of DIPG glioma cells, dose response, cell-based, SU-DIPG-XVII, MIPE5.0, CellTiter-Glo, qHTS (AID 1347060; cut-off not given, nearly all actives have AC50 up to about 26 µM;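 note: cells exposed to compound for 48 hours before viability readout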). Conditions: SU-DIPG-XVII viability, CellTiter-Glo ATP luminescence. In general terms: In ATP-based viability assays light output follows the ATP content of the culture.
For the compound `N#CCNC(=O)c1ccc(-c2ccnc(Nc3ccc(N4CCOCC4)cc3)n2)cc1`, the AC50 is 16.6 µM (active).

Consider `COC(=O)c1ccc2c(C(=Nc3ccc(N(C)C(=O)CN4CCN(C)CC4)cc3)c3ccccc3)c(O)[nH]c2c1`, for which the half-maximal activity concentration (AC50) was 1.48 µM (active).

Take `COc1cc2nccc(Oc3ccc(NC(=O)Nc4cc(C)on4)c(Cl)c3)c2cc1OC`: the AC50 is 8.33 µM (active).

A further assay in a line: growth inhibition of DIPG glioma cells, dose response, cell-based, JHH-DIPG-1, MIPE4.0, CellTiter-Glo, qHTS (AID 1347062; cut-off not given, nearly all actives have AC50 up to about 27 µM;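 for AC50: cells exposed to compound for two days before readout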). Conditions: JHH-DIPG-1 viability, CellTiter-Glo ATP luminescence.
Regarding `C#CCN(C)CC1=Cc2ccccc2Oc2ccccc21`, the result was inactive.

Consider `CC1(C)CNc2cc(NC(=O)c3cccnc3NCc3ccncc3)ccc21`, for which the compound was classed as inactive.

Turning to `Cc1cnc(NC(=O)Nc2cc(Br)c(C)cc2OC[C@@H]2CNCCO2)cn1`, the concentration at half-maximal activity (AC50) is 1.18 µM (active).

Turning to `CCOc1cc(/C=C2/C(=O)N(c3ccccc3)N=C2C)cc(Cl)c1OCC(=O)OC`, the compound was classed as inactive.

Turning to `Clc1ccc(COC(Cn2ccnc2)c2ccc(Cl)cc2Cl)c(Cl)c1` (centres undefined), the call was inactive.

`CNC(=O)c1c(-c2ccc(F)cc2)oc2cc(N(CCO)S(C)(=O)=O)c(C3CC3)cc12`: the AC50 was 20.9 µM (active).

A further assay in a line: growth inhibition of DIPG glioma cells, dose response, cell-based, SU-DIPG-IV, MIPE4.0, CellTiter-Glo, qHTS (AID 1347063).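 Note: compound exposure lasted 48 hours before the viability readout.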 The note with it: SU-DIPG-IV viability, CellTiter-Glo ATP luminescence.
On to `O[C@@H](COc1cccc2ncccc12)CN1CCN(C2c3ccccc3[C@@H]3[C@H](c4ccccc42)C3(F)F)CC1` (some centres undefined), for which the AC50 was 16.6 µM (active).

With `NCc1c[nH]c(=S)n1[C@H]1CCc2c(F)cc(F)cc2C1`, the AC50 is 9.35 µM (active).

Consider `C[C@H]1[C@H](O)O[C@@H]2O[C@@]3(C)CC[C@H]4[C@H](C)CC[C@@H]1[C@@]24OO3`, for which the concentration at half-maximal activity (AC50) was 2.96 µM (active).

Regarding `Cc1cc(Nc2cc(CN3CCOCC3)c3nc(C)c(Cc4ccc(Cl)cc4F)n3n2)n[nH]1`, the AC50 is 11.8 µM (active).

In the case of `COc1cc(F)c(C(C)C)cc1-c1ccc(C(F)(F)F)cc1CN1C(=O)O[C@H](c2cc(C(F)(F)F)cc(C(F)(F)F)c2)[C@@H]1C`, the outcome was inactive.

Consider `COc1cc(C(C)C)c(Oc2cnc(NC(CO)CO)nc2N)cc1I`, for which the AC50 was 14.8 µM (active).

For `CC1=C[C@@H]2[C@H]([C@@H](O)C[C@@]3(C)[C@H]2C[C@@H](C)[C@]3(O)C(=O)CO)[C@@]2(C)Cc3cnn(-c4ccccc4)c3C=C12`, the AC50 is 3.72 µM (active).

On to `CCN(CC)CCCCNc1ncc2c(n1)N(C)C(=O)N(c1c(Cl)c(OC)cc(OC)c1Cl)C2`, for which the half-maximal activity concentration (AC50) was 18.7 µM (active).

In the case of `COc1ccccc1[C@H](c1cccc2ccccc12)[C@@](C)(C#N)C(=O)N1CCC(c2cccc(C(F)(F)F)c2)CC1`, the half-maximal activity concentration (AC50) is 3.32 µM (active).

For `O=C(Nc1ccccc1-c1cn2c(CN3CCNCC3)csc2n1)c1cnc2ccccc2n1`, the AC50 was 8.33 µM (active).

Regarding `COc1cc(C)c(Sc2cnc(NC(=O)c3ccc(CNC(C)C(C)C)cc3)s2)cc1C(=O)N1CCN(C(C)=O)CC1` (centres undefined), the AC50 is 18.7 µM (active).

Regarding `CC(C)C[C@@H](N)[C@H](O)C(=O)N[C@H](C(=O)N[C@H](C(=O)N[C@@H](CC(=O)O)C(=O)O)C(C)C)C(C)C`, the call was inactive.

For the compound `N#Cc1c(NC(=O)c2cccc3ccccc23)sc2c1CCCC2`, the AC50 was 0.418 µM (active).

Consider `CC(C)CNc1ccnc(NCc2csc(-c3ccccc3)n2)n1`, for which the AC50 is 16.6 µM (active).

As for `COc1c(OCCCN2CCOCC2)ccc2c3n(c(=NC(=O)c4cnc(N)nc4)nc12)CCN3`, the AC50 is 0.102 µM (active).

For the compound `COc1ccc(-c2ccc3c(N4CCOC[C@@H]4C)nc(N4CCOC[C@@H]4C)nc3n2)cc1CO`, the AC50 is 0.00935 µM (active).

As for `COc1cccc2cc(-c3nc(C4CCC(C(=O)O)CC4)n4ncnc(N)c34)[nH]c12` (centres undefined), the AC50 is 0.166 µM (active).

In the case of `COc1ccc2c(c1)CC[C@@H]1[C@@H]2CC[C@]2(C)[C@@H](NCCCCCCN3C(=O)C=CC3=O)CC[C@@H]12`, the call was inactive.

For the compound `CC(C)c1cc(C(C)C)c(CC(=O)NS(=O)(=O)Oc2c(C(C)C)cccc2C(C)C)c(C(C)C)c1`, the AC50 is 20.9 µM (active).

As for `CC1(C)CCC2=C(O1)c1ccccc1C(=O)C2=O`, the concentration at half-maximal activity (AC50) was 20.9 µM (active).

As to `Nc1nc(Nc2ccc(S(N)(=O)=O)cc2)nn1C(=O)c1c(F)cccc1F`, the AC50 was 9.35 µM (active).

Turning to `CC[C@@]1([C@@H]2O[C@@H]([C@H]3O[C@@](O)(CO)[C@H](C)C[C@@H]3C)C[C@@H]2C)CC[C@H]([C@]2(C)CC[C@]3(C[C@H](O)[C@@H](C)[C@@H]([C@@H](C)[C@@H](OC)[C@H](C)C(=O)O)O3)O2)O1`, the concentration at half-maximal activity (AC50) was 0.144 µM (active).

As for `CC(=O)O/N=C1/C(c2c(O)[nH]c3cc(Br)ccc23)=Nc2ccccc21`, the concentration at half-maximal activity (AC50) is 1.48 µM (active).

Consider `Cc1ccc(F)c(NC(=O)Nc2ccc(-c3cccc4[nH]nc(N)c34)cc2)c1`, for which the half-maximal activity concentration (AC50) is 14.8 µM (active).

For `Cc1ncc(-c2ccnc(Nc3ccc(S(C)(=O)=O)cc3)n2)n1C(C)C`, the AC50 was 2.35 µM (active).

The values are drawn from PubChem BioAssay.
